# Laboratory results reported in ChEMBL document CHEMBL3988442, “University of Dundee, Small-Polar-MMV Screening Library” (2021).
# Out of some 48,000 compounds screened, about 13,000 (27%) showed an effect of 50% or more. The list shows a part of the results.
# Tested on: Wolbachia pipientis
# Assay: Anti-Wolbachia Cell-Based Screen
# Format: functional
# Parameters: scale not given: in the data most compounds retested in dose-response had high values
# Settings: 5 µM
row,Compound,Percent Effect [%]
1,COc1ccc(Oc2ccc(C(F)(F)F)cn2)cc1CN1CCCC1,-1.522
2,CCc1ccc(CNC(=O)CCc2nnc(-c3ccc(C)s3)o2)nc1,18.56
3,Cc1nn(C)cc1C(C)Nc1ncnc2sccc12 (configuration not stated),-14.94
4,O=C(N1CCCO1)[C@@]12CCO[C@@H]1CCN(Cc1ccc(F)cc1)C2.O=C(O)C(F)(F)F,99.96
5,CN(Cc1ccco1)C(=O)CN1C(=O)c2cc(Cl)c(Cl)cc2C1=O,81.66
6,CN1CCc2c(sc3c2C(=O)NC(/C=C/c2ccccc2)N3)C1 (configuration not stated),102.8
7,OCC1(CC2CC2)CCCN(Cc2cnc(N3CCOCC3)nc2)C1 (configuration not stated),1.203
8,CC(C)Oc1ccccc1CNC(=O)N(C)C(C)CS(C)(=O)=O (configuration not stated),-10.62
9,CCS(=O)(=O)N1Cc2nccn2CC(Cn2cncn2)C1 (configuration not stated),101.6
10,CC(C)OCCN(C)CC(c1cccs1)N1CCOCC1 (configuration not stated),-0.1545
11,CCn1c(Cn2cccn2)nnc1C1CCN(Cc2ccc(C)o2)CC1,4.312
12,c1cnn(CC2CN(CCc3ccncc3)CCO2)c1 (configuration not stated),0.6004
13,Cc1cc(N2CCC(N(C)Cc3cccnc3)C2=O)n(C)n1 (configuration not stated),5.804
14,CNC(=O)[C@H]1C[C@@H]2CN(S(=O)(=O)c3ccc(C)cc3)C[C@@H]2N1C.O=C(O)C(F)(F)F,-6.65
15,O=C(NCC1CCC2(CC1)OCCO2)c1cccc(-n2cccn2)c1,116.2
16,Cc1nsc(N2CCCN(C(=O)c3ccc4[nH]ccc4c3)CC2)n1,-10.99
17,Cn1c2ccc(F)cc2c2ncn(CCN3CCOCC3)c(=O)c21,129.5
18,O=C(Cc1ccccn1)N1CCC2(CC1)CN(c1ccccn1)CCO2,1.035
19,CC(C)c1cc(NCC(O)CO)n2nccc2n1 (configuration not stated),7.798
20,Nc1nccc(C2CCN(CC3CC3)C2)n1 (configuration not stated),123.6
21,CN1CCC(NC(=O)c2cc(C3CCCCC3)nc3ccccc23)CC1,113.5
22,Cc1nn(C)c(N(C)C)c1CNCCCN(C)S(C)(=O)=O,-15.04
23,CCCc1nc(CN2CCOC(Cn3cncn3)C2)no1 (configuration not stated),3.436

row,Compound,Percent Effect [%]
1,O=C(Nc1cccnc1)[C@H]1CN(Cc2ccccn2)C[C@H]2OCC[C@@H]12.O=C(O)C(F)(F)F.O=C(O)C(F)(F)F,-14.96
2,CN(Cc1ncc(C(C)(C)C)o1)CC1CCCN1c1cccnn1 (configuration not stated),16.2
3,CCc1cccc(C)c1NC(=O)c1ccccc1N(C)S(C)(=O)=O,89.09
4,CCn1cc(N2Cc3nc(N4CCOCC4)ncc3C2=O)cn1,28.99
5,COC(=O)c1cccc(CNC(=O)c2cc(C(C)C)n(C)n2)c1,-2.718
6,CCN(C)C(=O)CN1CCC(c2cc(N3CCOCC3)nc(C)n2)CC1,11.68
7,CC(C)n1cnnc1CN1C(=O)CCc2ccccc21,-28.4
8,Cc1nn(C)c(C)c1OCC(=O)NCC(O)c1ccco1 (configuration not stated),9.29
9,COCc1nc(CN2CC(=O)N(C)c3ccccc3C2=O)no1,-2.193
10,CC(c1ncc(-c2ccccc2)o1)N1CCN(C(=O)N(C)C)CC1 (configuration not stated),106.8
11,O=C(C(NCc1cccc(F)c1F)c1ccccc1)N1CCOCC1 (configuration not stated),-0.9973
12,COc1ccc(NC(=O)c2ccco2)c(N2CCN(C(C)=O)CC2)n1,-1.999
13,O=C(c1ccc(=O)[nH]c1)N1CCc2c(nc(-c3cccnc3)[nH]c2=O)C1,3.404
14,CN(C)C(C(=O)NCC1(Cn2cccn2)CC1)c1ccc(F)cc1 (configuration not stated),-7.743
15,CN(C)C(=O)CNC(=O)CCn1ncc2c(Cl)cccc21,7.628
16,Cc1ncc2c(n1)CN(CCOc1ccc3c(c1)CCC(=O)N3)CC2,3.437
17,CC(C)Sc1ncccc1C(=O)NCc1ccc(CS(C)(=O)=O)cc1,3.251
18,Cc1cnn(CC2CCCCN2C(=O)c2ccc3c(c2)COC3)c1 (configuration not stated),117.5
19,CCn1ccnc1CN1CCCN(CC2CC2)C(C(C)C)C1 (configuration not stated),-2.193
20,Cc1n[nH]c(SCC(=O)NC(c2ccccn2)C(C)C)n1 (configuration not stated),0.231
21,CCc1cc(C(=O)N2CCC(Nc3ccc(C)nn3)CC2)sc1C,-9.138
22,CCS(=O)(=O)N1CCOC2(COCCN(c3nccs3)C2)C1 (configuration not stated),11.05
23,COCC(=O)N1CCC(c2nc3ccc(N4CCOCC4)cn3n2)CC1,-4.439

row,Compound,Percent Effect [%]
1,COCC(=O)NCC[C@H]1CC(C)(C)Oc2ccccc21,119
2,Cc1csc2cc(C(=O)NC3CCCC3)cnc12,127
3,CCc1nc(C2CCCN(C(=O)c3cn(C)nc3C)C2)no1 (configuration not stated),-1.661
4,O=C1c2cccnc2OC(CN2CCOCC2)CN1C1CCC1 (configuration not stated),113.2
5,O=C(NCCCN1CCc2ccccc2C1)c1cccnc1O,6.847
6,CC(C)C(C(=O)N1CCN(Cc2ccncc2)CC1)n1cncn1 (configuration not stated),-9.917
7,CC(C)C1=NOC2(CCN(C(=O)C3CCCC3)CC2)C1,98.86
8,CC(C)N1CC[C@H](c2nnc(Cc3c[nH]c4ccccc34)o2)C1,-6.101
9,Cc1c(C2CCOC(C)(C)C2)nc(N)c(C#N)c1-c1ccc(O)cc1 (configuration not stated),105.2
10,COc1cc(CNC(=O)Nc2nnc(C(C)C)s2)ccc1O,0.367
11,COc1c(F)cccc1C(=O)NC(C)c1cnn(C)c1 (configuration not stated),2.584
12,O=C(Cc1csc(-c2nnc[nH]2)n1)N1CCCC1Cn1cccn1 (configuration not stated),1.097
13,COC[C@]1(O)CCN(C(=O)c2cccc(CN(C)C)c2)CC1(C)C,2.502
14,CC(C)c1nnc(CNc2ccc(SC(F)(F)F)cc2)o1,-0.02401
15,c1cnnc(N2CCCC2CNc2nc3ccccc3o2)c1 (configuration not stated),0.7954
16,Cc1noc2nc3c(c(C(=O)/N=c4\[nH]ncs4)c12)CCC3,123.1
17,Cc1ccc(NC(=O)NC(C)c2nc[nH]n2)cc1 (configuration not stated),-1.45
18,Cc1ccc(N2CC3(CCN(c4nccs4)C3)C2)nn1,-7.178
19,COc1ccc(CN2CC(O)CN(C(=O)C3CCC3)CC2=O)cc1 (configuration not stated),125.6
20,Cc1nc(C)n(CC2CCCCN2CC(=O)Nc2cc(C)on2)n1 (configuration not stated),106.4
21,COc1cccc(C)c1C(=O)N1CCc2ncnc(NCCO)c2CC1,-30.82
